# Screening data as filed in PubChem BioAssay.
# Sampled rows, rich in hits. Any-hit rate of the full collection: about 0.86%.
# HIV TAR-Tat: HIV-1 TAR-Tat binding disruption; HIV-1 TAR RNA, Tat peptide displacement FRET; stronger effect = higher value; z-score (test concentration not listed); hit rate 0.6% among 100,000; active means z-score of 3 or more in at least 2 runs
# CDC25B CDK2 inh: human CDC25B-CDK2/CyclinA binding inhibition | hit rate 0.72% among 94,000 | z-score (concentration not given with the values) | HTRF CDC25B-CDK2/CyclinA binding, anti-His/anti-Flag; stronger effect = higher value | AID 1259370; in the data active means z-score above about 3.2
# Numbers stand for hits; n = inactive; x = no result given.
SMILES,HIV TAR-Tat,CDC25B CDK2 inh
N#CC1=C2SCN(c3ccccc3)CN2C(=O)CC1c1cccc(Br)c1 (stereo not drawn),n,6.86
CC(C)(C)c1nnc2sc(/C=C/c3ccco3)nn12,n,n
CCOc1ccc(Oc2nc(C)nc3sc(C)c(C)c23)cc1,7.5,x
COc1ccc(-c2cc3c4c(C)n(Cc5ccccc5)c(C)c4c(C)nn3c2)cc1,n,n
Cc1nn(C)c2c1c(C(F)(F)F)cc(=O)n2CCN1CCOCC1,n,x
O=C(c1ccc(N2C(=O)CCS2(=O)=O)cc1)N1CCCC1,n,n
COc1ccc(S(=O)(=O)Oc2ccc(C)cc2[N+](=O)[O-])cc1OC,x,n
Cc1cccc(Oc2coc3cc(OC(=O)c4ccncc4)ccc3c2=O)c1,n,n
CC(C)=CCC/C(C)=C/CC/C(C)=C/CO,n,x
CCOC(=O)Cc1cc(=O)n2[nH]c(-c3ccco3)nc2n1,n,13
CCCN1CCN(c2cc(NCCOC)c3c4c(onc24)-c2ccccc2C3=O)CC1,n,n
O=C(NCCCN1CCc2ccccc2C1)Nc1ccc(Br)cc1,n,9.2
CO/N=C(/C(=O)N[C@@H]1C(=O)N2C(C(=O)O)=C(COC(C)=O)CS[C@H]12)c1csc(N)n1,n,x
CCOC(=O)c1nc2ccccc2n(C)c1=O,n,23
CC(C)n1c(=O)[nH]c2ccccc2c1=O,n,n
Cc1cc(C)cc(NC(=O)CCS(=O)(=O)c2ccc3c(c2)CCN3C(=O)C2CC2)c1,n,x
c1csc(-c2nn3cnnc3s2)c1,n,n
Clc1ccccc1-n1ncc2c1ncn1nc(-c3ccccc3)nc21,6.9,n
O=C(c1cnc2sc(N3CCOCC3)nn2c1=O)N1CCN(c2ccccc2F)CC1,n,x
Cc1cc(C(=O)O)ccc1-n1c(C)ccc1C,x,n
O=C1CN(Cc2ccccc2F)S(=O)(=O)c2ccccc2N1Cc1ccc(F)cc1,n,x
Nc1cccc(/C=C/c2nc3ccc(N)cc3[nH]2)c1,n,12
O=C(Oc1ccc(Br)cc1)c1csnn1,n,n
Cc1ccc(C2CC(=O)c3nnc4c(-c5ccccc5)c(C)nn4c3C2)cc1 (stereo not drawn),n,n
Cn1cnc2cc(-c3noc(CNC(=O)Cc4ccc(Cl)cc4)n3)ccc21,n,x
SMILES,HIV TAR-Tat,CDC25B CDK2 inh
CCOC(=O)CSc1ncn(-c2nc(C)cc(Oc3ccccc3)n2)n1,n,n
Fc1cc(F)cc(-c2noc3ncnc(NCCCN4CCOCC4)c23)c1,n,x
O=C(O)CCc1nc2ccc(C(=O)O)cc2[nH]1,n,n
Oc1cc(O)cc(/C=C/c2ccc(O)c(O)c2)c1,37,n
Cc1cc2nc(CSc3nc(-c4ccccc4F)nc4cc(=O)[nH]n34)cc(=O)n2o1,n,x
CS(=O)(=O)CCC(C(=O)N1CC=C(c2ccccc2)CC1)N1Cc2ccccc2C1=O (stereo not drawn),n,x
CCc1ccc(N2CSC3=C(C#N)C(c4cccc(F)c4)CC(=O)N3C2)cc1 (stereo not drawn),n,5.18
CCOC(=O)N1CCc2c(sc3c2C(=O)NC(c2ccc(O)c(OC)c2)N3)C1 (stereo not drawn),n,n
CCN1C(=O)c2cccc3c(NC(=O)c4ccc(Cl)s4)ccc1c23,x,16
COc1ccc(-c2c(Nc3cc(OC)cc(OC)c3)c(=O)c2=O)cc1,n,x
Cc1ccc(Cn2cccc2CN)cc1,n,n
N#Cc1c(N)nc2c(c1N)C(C(C#N)C#N)c1cc(Br)ccc1O2 (stereo not drawn),x,7
CCCCN(C)CCNS(=O)(=O)c1cc(Br)cc2c1N(C(=O)CC)CC2,x,n
O=C1CC(c2ccco2)Cc2[nH]c(=O)c(-c3nc(-c4ccccc4)cs3)cc21 (stereo not drawn),n,16.8
O=C1c2cccnc2C(=O)N1Cc1ccc(S(=O)(=O)NCc2ccccn2)s1,n,x
Cc1ccc2c(c1)N(CCO)/C(=C/c1sc3ccccc3[n+]1C)S2,n,n
COc1ccc(NC(=O)CCS(=O)(=O)c2ccc3c(c2)CC(C)N3C(=O)C2CC2)c(OC)c1 (stereo not drawn),n,x
CCCOC(=O)c1cc(O)c(O)c(O)c1,26,x
Cc1ccc(S(=O)(=O)Nc2ccc(Cl)c(N3CCCS3(=O)=O)c2)cc1,n,x
CC(=O)Oc1ccc(C2Nc3ccc(C(=O)O)cc3C3C=CCC32)c(OC(C)=O)c1 (stereo not drawn),x,5.1
CCCC1=NN(c2ccc(Cl)cc2)C(=O)C1,n,6.2
CNC(C)(C)c1nnnn1-c1c(C)cccc1C,n,x
O=C(Nc1ccc2snnc2c1)NC1CCCCC1,n,n
COc1ccc(C2=NC(C)(C)CO2)cc1OC,x,n
O=C1CCCc2oc3c(cc(NS(=O)(=O)c4cccc([N+](=O)[O-])c4)c4ccccc43)c21,x,n
SMILES,HIV TAR-Tat,CDC25B CDK2 inh
Cc1ccc(C)c(Nc2c3c(nc4ncnn24)CCCC3)c1,n,x
NCCCCNC(=O)c1c(O)c2cccc3c2n(c1=O)CC3,n,x
Cc1occc1-c1nnc2sc(/C=C/c3ccccc3Cl)nn12,7.7,n
Cc1ccc(-c2nc(SCc3cc(=O)c4cccc(Cl)c4[nH]3)n[nH]2)cc1,n,x
CC(C)c1ccc(Nc2ncnc3c2nc2n3CCCCC2)cc1,n,x
Cc1c(C(=O)N2CCN(Cc3ccc4c(c3)OCO4)CC2)sc2nc3n(c(=O)c12)CCC3,n,x
O=C(CN1C(=O)c2ccc([N+](=O)[O-])cc2C1=O)Nc1ccc2ccccc2c1,x,6.7
CCOC(=O)N1CCc2c(sc(N)c2C#N)C1,x,5.7
O=C(NCc1cccc(Cl)c1)c1sc(=S)n2c1[nH]c(=O)c1ccccc12,n,x
O=C(Nc1ccc2snnc2c1)NC1CC1,n,11
CCOc1ccc(Br)cc1CNc1ccc2[nH]c(=O)[nH]c2c1,n,7.5
CN(C(=O)c1cc(-c2ccc(Br)cc2)n[nH]1)C1CCCCC1,n,x
COc1cccc(NC(=O)CSc2nnc3ccc4ccccc4n23)c1,x,n
Cc1ccc(-c2cnc(NCc3ccc(Cl)cc3)n2C)cc1,n,n
Cc1ccc2nc(Nc3nc4c(c(=O)[nH]3)CCCC4)nc(C)c2c1,n,n
CCC[B-]1(CCC)OC(Nc2ccc3ccccc3c2)=Nc2scc[n+]21,x,4.2
Cc1cc(=O)n2nc(N(C)CC(=O)NCCCOC(C)C)sc2n1,n,n
CC1SCC(=NOC(=O)Nc2ccc(Cl)cc2)CS1 (stereo not drawn),x,n
COCCCNc1nc2ccccc2c2nc(CCn3c(C)nc4ccccc43)nn12,n,n
C=CCSCC=C,15,x
Clc1ccc(Cc2nnc3sc(/C=C/c4ccco4)nn23)cc1,19,4.2
